Only some compounds are listed: those with a hit (about 12% of all), similar ones and a draw of the others.
Pf growth 96h = P. falciparum growth inhibition at 96 hour, primary screen for plastid delayed-death inhibitors | P. falciparum luciferase reporter growth, 96 h | Potency, µM (highest dose often 28.7 µM), for the others: at the highest dose activity change, negative = inhibition, usual class: inhibitors | hit rate 6.9% among 320,000 | AID 504834; also: % is scaled to controls: 0 for no effect and ±100 for the full control effect
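Readout is luminescence from an integrated firefly luciferase in P. falciparum. Red cells, 2% hematocrit and 0.05% parasitemia final, were cultured with compound through two parasite generations (96 hours) at 37 C, 5% CO2.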
SARS PLP yeast = blocks SARS-CoV papain-like protease in a yeast assay | S. cerevisiae expressing SARS-CoV PLpro, growth rescue | Potency, µM (doses to about 32.9 µM), inactives show top-dose activity, positive = growth rescue, actives largely listed as activators | hit rate 0.19% among 330,000 | AID 485353; calls by dose curve; also: 0% is about no effect; nearly all actives have a fitted effect of over 55% in size
Pf growth 48h = inhibits P. falciparum growth in the first generation, 48 h. P. falciparum luciferase growth in erythrocytes, 48 h. Potency, µM (titrated, usually from 28.7 µM), for inactives: at the highest dose activity change, negative = inhibition, most hits filed as inhibitors. hit rate 5.9% among 310,000. AID 504832; also: % is scaled to controls: 0 for no effect and ±100 for the full control effect
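Luciferase-expressing parasites in RBCs, 2% Hct / 0.1% parasitemia final; RPMI 1640 + 0.5% Albumax; 37 C, 5% CO2, one generation; luminescence read-out, lower signal = inhibition.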
Sm TGR inh = inhibitors of Schistosoma mansoni thioredoxin glutathione reductase | Q962Y6 | purified TGR, DTNB reduction, TNB absorbance 405 nm | Potency, µM (doses to about 114 µM), inactives show top-dose activity change, negative = inhibition, usual class: inhibitors | hit rate 3% among 360,000 | AID 485364; also: % is scaled to controls: 0 for no effect and ±100 for the full control effect; nearly all actives have a fitted effect of over 60% in size
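Kinetic colorimetric format: TGR-catalysed, NADPH-driven DTNB reduction monitored via TNB absorbance. Enzyme dispensed at 20 nM; compound exposure 15 min at room temperature before reaction start.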
* marks the source's active call; other numbers are inactive results; [ ] = another dose, or the depositor's remark. Unless noted, calls follow the shape of the dose curve; as a rule, active = well fitted curve in the direction sought with a large enough effect; inconclusive = small, poorly fitted or top-dose-only effect, or another doubt; inactive = no such curve, though single readings can be large; an effect the other way counts as inactive or inconclusive. Potency is read from the fitted curve at half-maximal effect.

How did Clc1ccc(CCC(Cn2ccnc2)Sc2c(Cl)cccc2Cl)cc1 (stereo not drawn) do in these assays?
Pf growth 96h: 0.93µM*; Pf growth 48h: 1.5µM*; Sm TGR inh: -4%

How did Cc1ccc(S(=O)(=O)N(CC(=O)N2CCCC2)C2CCCCC2)cc1 do in these assays?
Pf growth 96h: 12µM*; SARS PLP yeast: 2%; Pf growth 48h: inconclusive; Sm TGR inh: 5%

How did O=c1oc2ccc3ccccc3c2cc1-c1nnc(Nc2ccc(F)cc2)s1 do in these assays?
Sm TGR inh: 0%

What do the screens show for `COCCNC(=S)N/N=C(\C)c1ccc(OC(F)F)cc1`?
Pf growth 96h: inconclusive; SARS PLP yeast: 1%; Pf growth 48h: inconclusive; Sm TGR inh: inconclusive

What do the screens show for `CC(=O)Nc1ccc(S(=O)(=O)NC(CSc2ccc(C(=O)O)cc2[N+](=O)[O-])C(=O)O)cc1` (stereo not drawn)?
Pf growth 96h: 7%; SARS PLP yeast: 2%; Pf growth 48h: 3%; Sm TGR inh: -23%

What do the screens show for `CCCCc1c(C)c(C#N)c2nc3ccccc3n2c1Cl`?
Pf growth 96h: inconclusive; SARS PLP yeast: -8%; Pf growth 48h: -29%; Sm TGR inh: 3.5µM*

How did COC(=O)CN1C(=O)CSc2ccc(S(=O)(=O)Nc3ccc(F)c(Cl)c3)cc21 do in these assays?
Sm TGR inh: -2%

What do the screens show for `O=C(NC(=S)Nc1cccc2cc(O)ccc12)c1ccco1`?
Pf growth 96h: -12%; SARS PLP yeast: 3%; Pf growth 48h: inconclusive; Sm TGR inh: 10µM*

What do the screens show for `Cc1oc(-c2cccc(F)c2)nc1CN(Cc1ccccc1)C[C@@H]1CCC(=O)N1`?
Pf growth 96h: 8.3µM*; SARS PLP yeast: -1%; Pf growth 48h: inconclusive; Sm TGR inh: 3%

What do the screens show for `Cc1ccc(CNC(=O)COC(=O)c2ccc(S(=O)(=O)N3CCCCCC3)cc2)cc1`?
Pf growth 96h: 5%; SARS PLP yeast: 1%; Pf growth 48h: -8%; Sm TGR inh: -7%

What do the screens show for `CC(C)OC(=O)c1c(-c2ccccc2)c(-c2ccccc2)nn(C)c1=O`?
Sm TGR inh: -4%

What do the screens show for `CC(=O)Nc1ccc(NC(=O)COC(=O)c2cc(S(=O)(=O)N(C)C)ccc2N2CCCC2)cc1`?
Pf growth 96h: 3%; SARS PLP yeast: -4%; Pf growth 48h: -13%; Sm TGR inh: -2%

Results for NC(=O)Cn1c(=O)n(CCCC(=O)NC2CCN(Cc3ccccc3)CC2)c(=O)c2ccccc21 ?
Pf growth 96h: 4%; SARS PLP yeast: -3%; Sm TGR inh: -2%

What do the screens show for `COc1ccc(C(=O)NC(=S)Nc2ccc(CN3CCOCC3)cc2)cc1`?
Pf growth 96h: inconclusive; SARS PLP yeast: -2%; Pf growth 48h: -1%; Sm TGR inh: 22µM*

How did O=C(N/N=C/c1cccn1-c1ccc([N+](=O)[O-])cc1)c1cccnc1 do in these assays?
Pf growth 96h: inconclusive; SARS PLP yeast: 0%; Pf growth 48h: inconclusive; Sm TGR inh: -1%

How did CC1=C(C(=O)Nc2ccccc2)C(c2ccncc2)n2nnnc2N1 (stereo not drawn) do in these assays?
Pf growth 96h: 0.93µM*; SARS PLP yeast: 1%; Pf growth 48h: 27%; Sm TGR inh: 6%

How did Cc1c(O)ccc(/C=N/Nc2nc(-c3cccnc3)nc3ccccc23)c1O do in these assays?
Pf growth 96h: 10µM*; SARS PLP yeast: -1%; Pf growth 48h: inconclusive; Sm TGR inh: -4%

What do the screens show for `COc1cc2c(cc1OC)C(C(=O)Nc1ccc3c(c1)OCCO3)C1c3ccccc3CCN1C2=O` (stereo not drawn)?
Pf growth 96h: 9.3µM*; SARS PLP yeast: 5%; Pf growth 48h: -9%; Sm TGR inh: -22%

What do the screens show for `Cc1cc(OC(=O)CCCNC(=O)OC(C)(C)C)c2c3c(c(=O)oc2c1)CCC3`?
Pf growth 96h: 0%; SARS PLP yeast: 2%; Pf growth 48h: -2%; Sm TGR inh: 5%

Results for c1ccc(CNc2nc(-c3cccnc3)nc3ccccc23)cc1 ?
Pf growth 96h: 8.3µM*; SARS PLP yeast: -5%; Pf growth 48h: 9.3µM*; Sm TGR inh: inconclusive

Results for O=C(c1ccc(Cn2c(=S)[nH]c3cc4c(cc3c2=O)OCO4)cc1)N1CCN(c2ncccn2)CC1 ?
Pf growth 96h: inconclusive; SARS PLP yeast: 2%; Pf growth 48h: 12µM*; Sm TGR inh: 0%

How did O=C(CSc1nnc(CNC(=O)c2ccccc2F)o1)NC1CCCCC1 do in these assays?
Pf growth 96h: 32%; SARS PLP yeast: -2%; Pf growth 48h: 12%; Sm TGR inh: 0%

How did CCOC(=O)c1ccc2[nH]c(CSc3nnc(-c4cccc(F)c4)n3C)cc(=O)c2c1 do in these assays?
Sm TGR inh: 0%

How did CC[C@H](c1ccc(O)cc1)[C@@H](CC)c1ccc(O)cc1 do in these assays?
Pf growth 96h: -1%[12.8 µM]; Pf growth 48h: -7%[12.8 µM]

How did O=C(CSc1nnc(NC(=O)C2CC(=O)N(c3ccccc3)C2)s1)NC1CCCC1 (stereo not drawn) do in these assays?
Pf growth 96h: 0%; SARS PLP yeast: -5%; Pf growth 48h: 4%; Sm TGR inh: -21%

How did Cc1ccc([N+](=O)[O-])cc1NC(=O)Nc1cccc(F)c1 do in these assays?
Pf growth 96h: inconclusive; SARS PLP yeast: 10%; Pf growth 48h: 7.4µM*; Sm TGR inh: 6%

How did Cc1ccc(SCCc2cc[n+](CC(=O)c3ccccc3)cc2)cc1 do in these assays?
Pf growth 96h: inconclusive; SARS PLP yeast: 5%; Pf growth 48h: 75%; Sm TGR inh: 3%

How did CCCn1c(C(CO)Nc2nc(-c3cccc(Br)c3)cs2)nc2ccccc21 (stereo not drawn) do in these assays?
Pf growth 96h: 5.9µM*; SARS PLP yeast: 1%; Pf growth 48h: inconclusive; Sm TGR inh: -22%

How did CCn1cnc2c1c(=O)n(Cc1cccc(Br)c1)c(=O)n2Cc1ccccc1 do in these assays?
Pf growth 96h: -22%; SARS PLP yeast: -4%; Pf growth 48h: inconclusive; Sm TGR inh: 0%

What do the screens show for `Cc1oc(-c2cccs2)nc1CN1CC[C@@](O)(c2ccccc2)[C@H]2CCCC[C@@H]21`?
Pf growth 96h: 3%; SARS PLP yeast: 0%; Pf growth 48h: 0%; Sm TGR inh: -9%

What do the screens show for `Oc1ccccc1N=Cc1ccc[nH]1`?
Pf growth 96h: 27%; SARS PLP yeast: -13%; Pf growth 48h: inconclusive; Sm TGR inh: -23%

How did CCC(C)Sc1nnc(CSc2nc(C)cc(C)n2)n1C (stereo not drawn) do in these assays?
Pf growth 96h: 13µM*; SARS PLP yeast: 2%; Pf growth 48h: inconclusive; Sm TGR inh: -5%

What do the screens show for `Oc1ccc2ccccc2c1CN1CCOCC1`?
Pf growth 96h: -12%; SARS PLP yeast: 1%; Pf growth 48h: -4%; Sm TGR inh: 0.45µM*

What do the screens show for `COc1ccccc1C1=CC(=O)C[C@H](c2ccc3c(c2)OCO3)C1`?
Pf growth 96h: 11%; SARS PLP yeast: -29%; Pf growth 48h: -8%; Sm TGR inh: 1%

Results for CCCCNC(=O)Cn1nc(N2CCN(c3ccccc3OC)CC2)ccc1=O ?
Sm TGR inh: 0%

How did CS(=O)(=O)N(CC(=O)NCc1ccccn1)c1ccc2c(c1)OCCO2 do in these assays?
Pf growth 96h: 4.1µM*; SARS PLP yeast: 3%; Pf growth 48h: 15%; Sm TGR inh: -7%

Source: PubChem BioAssay (National Center for Advancing Translational Sciences (NCATS))
